Among the data in PubChem BioAssay (NCATS) are Potency and activity change, negative = inhibition values, retold here.

Molecules are shown by their SMILES. Results filed as inconclusive are left out. A call without a number means that no potency is given here. Unmarked numbers belong to inactive results. Active and inactive are the calls of the source. Calls follow the shape of the full dose curve.
Potency is read from the fitted curve at half-maximal effect.

The target in this experiment is Nucleoprotein (Lymphocytic choriomeningitis virus (strain Armstrong)) (UniProt P09992). Briefly: qHTS for Inhibitors of the Functional Ribonucleoprotein Complex (vRNP) of Lymphocytic Choriomeningitis Arenaviruses (LCMV): LCMV Primary Screen - GLuc reporter signal (AID 1347086). Also: nearly all actives have a fitted effect of over 70% in size. The note with it: LCMV minigenome vRNP cell assay, Gaussia luciferase reporter; series mostly up to 57.5 µM. For orientation: qHTS replaces the single test concentration by a dilution series.
Sequence of Nucleoprotein (Lymphocytic choriomeningitis virus (strain Armstrong)) (P09992 whole entry, looked up): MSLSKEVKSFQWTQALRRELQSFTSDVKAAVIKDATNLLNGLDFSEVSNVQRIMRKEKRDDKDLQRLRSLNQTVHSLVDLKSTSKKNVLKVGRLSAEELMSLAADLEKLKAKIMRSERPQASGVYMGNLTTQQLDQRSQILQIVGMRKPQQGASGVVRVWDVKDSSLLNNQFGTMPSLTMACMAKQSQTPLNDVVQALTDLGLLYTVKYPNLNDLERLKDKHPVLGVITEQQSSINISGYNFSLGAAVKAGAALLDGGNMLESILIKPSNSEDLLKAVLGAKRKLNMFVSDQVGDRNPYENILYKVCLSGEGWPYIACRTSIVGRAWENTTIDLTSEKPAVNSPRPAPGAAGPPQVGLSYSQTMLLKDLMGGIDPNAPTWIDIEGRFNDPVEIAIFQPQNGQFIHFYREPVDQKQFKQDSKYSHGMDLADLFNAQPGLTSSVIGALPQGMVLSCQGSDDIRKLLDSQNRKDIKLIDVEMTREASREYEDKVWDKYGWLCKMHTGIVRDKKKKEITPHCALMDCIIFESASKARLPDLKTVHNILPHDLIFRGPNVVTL
For `CCCCCOc1ccc(C2SC(=O)NC2=O)cc1OCC` (centres undefined), the Potency result was “inactive”. Still for that read-out and setting: in the case of `COc1nc(C)nc(Cl)c1NC1=NCCN1` it was “inactive”.

Turning to `CCCCCCCCCCOCC(O)CN` (centres undefined), the Potency entry is “inactive”. The same measure, in the same setting: the result for `C/C(=N/NC(=O)c1ccncc1)C(=O)O` reads “inactive”. Same read-out and setting: in the case of `CN1CCOC(c2ccccc2)c2ccccc2C1` (centres undefined) it was “inactive”; in that of `CC(=O)Oc1ccc(C2(c3ccc(OC(C)=O)cc3)C(=O)Nc3ccccc32)cc1`, “inactive”. Consider `CCOC(=O)Cn1cccc1-c1nc(-c2ccc(OC)cc2)c(-c2ccc(OC)cc2)s1`, for which the Potency result is “inactive”. Same read-out and setting: the result for `Cc1ccc(O)cc1` reads “inactive”. With `O=c1[nH]c(=O)c2[nH]c(=O)[nH]c2[nH]1`, the activity change, negative = inhibition was 20.2% [at 11.5 µM]. `c1ccc([C@H]2CN3CCSC3=N2)cc1`: the Potency entry was “inactive”.

As for `O=c1ccc2ccccc2o1`, the Potency entry is “inactive”.

In the case of `C[C@H](O)C(=O)Nc1c(I)c(C(=O)NC(CO)CO)c(I)c(C(=O)NC(CO)CO)c1I`, the Potency result is “inactive”. On the same count and under the same terms, the result for `COc1cc(C(=O)NCCCCCC(=O)O)cc(OC)c1OC` reads “inactive”; that for `C=C(C)C(=O)OCC(O)CO` (centres undefined), “inactive”.

As to `CN1CCC(OC(c2ccccc2)c2ccccc2)CC1`, the Potency result was “inactive”. `COc1ccc(CCN2CCC(Nc3nc4ccccc4n3Cc3ccc(F)cc3)CC2)cc1`: the Potency entry is “inactive”. In the case of `O=c1[nH]c(=O)c2ccccc2o1`, the Potency result is “inactive”.

On to `CC(C)n1nc(-c2cc3cc(O)ccc3[nH]2)c2c(N)ncnc21`, for which the Potency was 1780 nM (active). With `CNCCC(Oc1ccccc1OC)c1ccccc1` (centres undefined), the Potency result was “inactive”. On the same count and under the same terms, the result for `CCCCN(CCN(CCCC)C(=O)N1CCOCC1)C(=O)N1CCOCC1` reads “inactive”; that for `O=C(O)COC(=O)Cc1ccccc1Nc1c(Cl)cccc1Cl`, “inactive”; that for `CCOc1c(N2CCOCC2)cnn(C)c1=O`, “inactive”. Same read-out and setting: the result for `COc1cc(OC)cc(OC)c1` reads “inactive”. Same read-out and setting: in the case of `C[C@@H]1C[C@H]2[C@@H]3CCC4=CC(=O)C=C[C@]4(C)[C@@]3(F)[C@@H](O)C[C@]2(C)[C@@]1(O)C(=O)COC(=O)c1ccncc1` it was “inactive”; in that of `CC(C)C[C@@H](N)C(=O)O`, “inactive”.

As for `O=C(O)c1cccc(-c2noc(-c3ccccc3F)n2)c1`, the Potency entry is “inactive”. On to `CN(C)CCCOC1(Cc2ccccc2)CCCCCC1`, for which the Potency result was “inactive”. Same read-out and setting: in the case of `CCCCCCOC(=O)NC(=N)c1ccc(NCc2nc3cc(C(=O)N(CCC(=O)OCC)c4ccccn4)ccc3n2C)cc1` it was “inactive”; in that of `CCN(CCCc1ccccc1)CCCc1ccccc1`, “inactive”; in that of `COc1cccc(CCc2ccccc2OCC(CN(C)C)OC(=O)CCC(=O)O)c1` (centres undefined), “inactive”. The same measure, in the same setting: the result for `C[C@]12CC[C@@H]3c4ccc(O)cc4CC[C@H]3[C@@H]1C[C@@H](O)[C@@H]2O` reads “inactive”; that for `C/C(=C(/OCCOc1ccc(Cl)cc1)c1ccc(Cl)cc1Cl)n1ccnc1`, “inactive”; that for `CN(C)CCCN1c2ccccc2Sc2ccc(C(F)(F)F)cc21`, “inactive”. As to `CCCCOC(=O)CCCCCCCCC(=O)OCCCC`, the Potency entry is “inactive”. Same read-out and setting: in the case of `CCN(CC)CCNC(C(=O)OCCC(C)C)c1ccccc1` (centres undefined) it was “inactive”; in that of `O=C(O)c1ccccc1Nc1cc(Cl)ccc1C(=O)O`, “inactive”; in that of `COc1cc(N)c(Cl)cc1C(=O)NC1CCN(Cc2ccccc2)CC1`, “inactive”. The same measure, in the same setting: the result for `C=C1c2cccc(O)c2C(O)=C2C(=O)[C@]3(O)C(O)=C(C(N)=O)C(=O)[C@@H](N(C)C)[C@@H]3[C@@H](O)[C@H]12` reads “inactive”; that for `COc1ccc2cc1Oc1ccc(cc1)C[C@H]1c3c(cc4c(c3Oc3cc5c(cc3OC)CCN(C)[C@@H]5C2)OCO4)CCN1C`, “inactive”.
